Results published in PubChem BioAssay (NCATS).
Results filed as inconclusive are left out. The source made the active and inactive calls. Unless noted, calls come from the whole dose curve; as a rule, active = well fitted curve in the direction sought with a large enough effect; inconclusive = small, poorly fitted or top-dose-only effect, or another doubt; inactive = no such curve, though single readings can be large; an effect the other way counts as inactive or inconclusive.

What was measured:
[1] = target: Cytochrome P450 3A4 (Homo sapiens) (UniProt P08684); assay: qHTS Assay for Inhibitors and Substrates of Cytochrome P450 3A4 (AID 884); note: % is set by controls: 0 for no effect and ±100 for the full control effect; nearly all actives have a fitted effect of over 50% in size
Chain of Cytochrome P450 3A4 (Homo sapiens) (P08684 whole entry, looked up): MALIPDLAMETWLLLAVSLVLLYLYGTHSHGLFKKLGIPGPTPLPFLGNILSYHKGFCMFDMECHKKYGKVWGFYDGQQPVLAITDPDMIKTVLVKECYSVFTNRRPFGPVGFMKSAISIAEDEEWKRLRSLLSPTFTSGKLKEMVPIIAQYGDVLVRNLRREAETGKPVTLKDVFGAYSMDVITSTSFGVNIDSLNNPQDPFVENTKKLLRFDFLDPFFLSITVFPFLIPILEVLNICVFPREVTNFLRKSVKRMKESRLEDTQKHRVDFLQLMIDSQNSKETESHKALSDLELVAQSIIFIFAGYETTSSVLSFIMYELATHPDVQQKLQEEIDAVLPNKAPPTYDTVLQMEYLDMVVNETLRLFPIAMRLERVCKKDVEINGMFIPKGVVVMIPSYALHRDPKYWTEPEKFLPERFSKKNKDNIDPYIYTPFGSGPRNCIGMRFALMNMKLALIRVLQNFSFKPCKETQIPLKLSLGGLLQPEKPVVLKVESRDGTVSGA
How it was run: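 20 nM human CYP3A4 with 25 uM Luciferin-PPXE (at KM) in 200 mM KPO4, preincubated 10 min with compound; NADPH regeneration started a 60 min RT reaction. Luciferin detected by luminescence, normalized to 57 uM ketoconazole as full inhibition.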

[2] = Confirmation and Secondary Assay for Modulators of Hemoglobin Beta Chain Splicing at IVS2 654 locus (AID 910);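 note: per-well total GFP intensity by laser scanning cytometry after 2-day treatment; % of control where 0% means no effect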
How it was run: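 HeLa cells stably carrying EGFP interrupted by mutant beta-globin IVS2-654 intron (CMV-driven) were treated with compound for 2 days at 37C; corrected splicing was scored as total peak GFP intensity per well (488 nm excitation, 500-520 nm emission).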

[3] = Confirmation and Secondary Assay for Modulators of Hemoglobin Beta Chain Splicing at IVS2 705 locus (AID 930);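 note: HeLa cells stably expressing the EGFP-705 splicing reporter; GFP fluorescence per well restored by corrected splicing of the IVS2-705 intron in EGFP; % of control where 0% means no effect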
How it was run: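 Stable HeLa line with EGFP disrupted by mutant beta-globin intron 2 (705). Overnight attachment, then 2 days of compound at 37C, 5% CO2. Signal: peak GFP intensity summed over objects 5-250 µm.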

[4] = target: ATP-dependent 6-phosphofructokinase (Trypanosoma brucei brucei) (UniProt O15648); assay: qHTS Assay to Find Inhibitors of T. brucei phosphofructokinase: hit validation (AID 492961);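 note: luminescence reports ADP formed as PFK phosphorylates fructose-6-phosphate with ATP; % is set by controls: 0 for no effect and ±100 for the full control effect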
Chain of ATP-dependent 6-phosphofructokinase (Trypanosoma brucei brucei) (O15648 whole entry, looked up): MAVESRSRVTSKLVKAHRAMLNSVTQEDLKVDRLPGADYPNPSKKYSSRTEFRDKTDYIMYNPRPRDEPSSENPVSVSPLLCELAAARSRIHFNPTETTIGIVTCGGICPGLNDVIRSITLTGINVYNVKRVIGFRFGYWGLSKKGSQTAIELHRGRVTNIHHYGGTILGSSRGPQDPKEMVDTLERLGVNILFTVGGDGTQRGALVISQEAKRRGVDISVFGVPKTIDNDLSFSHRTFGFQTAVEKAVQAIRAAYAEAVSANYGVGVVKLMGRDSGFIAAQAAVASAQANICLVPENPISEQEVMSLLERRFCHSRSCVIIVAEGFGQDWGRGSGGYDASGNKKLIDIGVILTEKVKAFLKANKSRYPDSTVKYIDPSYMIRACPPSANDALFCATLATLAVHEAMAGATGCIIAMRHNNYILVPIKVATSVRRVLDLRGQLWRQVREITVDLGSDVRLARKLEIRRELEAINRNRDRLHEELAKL
How it was run: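 PFK 1.25 nM, F6P 0.5 mM, ATP 0.1 mM, MgCl2 5 mM, 0.1 M TEA pH 8.0, Tween20 0.01%, BSA 0.1%; 45 min RT. ADP-Glo two-step detection, luminescence. qHTS titration; curve fitting with curve-class categorization.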

[5] = target: Luciferin 4-monooxygenase (Photinus pyralis) (UniProt P08659); assay: Biochemical firefly luciferase enzyme assay for NPC (AID 624030);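 note: purified P. pyralis luciferase at 10 nM with luciferin and ATP substrate; 0% = DMSO and -100% = full luciferase inhibition by PTC124 control; nearly all actives have a fitted effect of over 70% in size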
Chain of Luciferin 4-monooxygenase (Photinus pyralis) (P08659 whole entry, looked up): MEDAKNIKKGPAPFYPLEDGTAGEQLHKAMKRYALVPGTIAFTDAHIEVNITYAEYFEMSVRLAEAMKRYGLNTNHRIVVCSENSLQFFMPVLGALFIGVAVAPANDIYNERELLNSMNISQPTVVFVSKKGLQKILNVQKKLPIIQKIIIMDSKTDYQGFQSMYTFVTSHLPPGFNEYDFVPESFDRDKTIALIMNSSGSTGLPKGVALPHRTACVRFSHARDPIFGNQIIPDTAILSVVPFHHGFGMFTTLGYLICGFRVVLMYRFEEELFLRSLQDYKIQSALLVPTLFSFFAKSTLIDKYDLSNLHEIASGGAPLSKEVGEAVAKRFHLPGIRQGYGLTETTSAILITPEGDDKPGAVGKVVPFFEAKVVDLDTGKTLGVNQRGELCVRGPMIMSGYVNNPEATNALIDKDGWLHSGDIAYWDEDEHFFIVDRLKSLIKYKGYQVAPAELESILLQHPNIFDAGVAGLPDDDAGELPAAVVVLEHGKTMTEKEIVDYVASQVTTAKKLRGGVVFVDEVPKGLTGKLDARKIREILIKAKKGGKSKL
How it was run: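 Counter-screen for direct inhibition of the luciferase enzyme by approved-drug library compounds, run at 10 nM enzyme in 50 mM Tris acetate (final). Luminescence was read within 5 min of enzyme-buffer addition and normalized to PTC124 versus DMSO (0%).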

[6] = S16 Schwann cell viability assay (CellTiter-Glo assay) (AID 624031);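 note: cellular ATP luminescence as a viability measure; plate controls were DMSO-treated cells for no effect and cell-free wells for full effect; nearly all actives have a fitted effect of over 70% in size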
How it was run: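 Native S16 Schwann cells (rat), serum-containing medium, overnight attachment then 24 h drug exposure at 37 °C/5% CO2. CellTiter-Glo ATP signal; normalized to cell-free and vehicle wells.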

[7] = S16 Schwann cell PMP22 intronic element firefly luciferase assay (AID 624032);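 note: plate controls were DMSO for no effect and PTC124 positive control mean for full effect; nearly all actives have a fitted effect of over 30% in size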
How it was run: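 Rat S16 Schwann cells stably carrying a PMP22 intronic element-driven Fluc reporter were seeded overnight, then exposed to compounds for 24 h at 37 °C. Luminescence was normalized to PTC124 (positive control) and DMSO (0% activity).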

[8] = S16 Schwann cell PMP22 intronic element beta-lactamase assay (AID 624044; calls by dose curve;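 note: 0% = DMSO and -100% = potassium clavulanate positive control; nearly all actives have a fitted effect of over 15% in size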)
How it was run: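 Rat S16 Schwann cells with beta-Lac driven by a PMP22 intronic element, compound-treated 24 h at 37 °C. LiveBLAzer FRET B/G read: 460 nm normalized to potassium clavulanate vs DMSO; 535 nm FRET as viability; concentration-effect curves classified.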

[9] = qHTS profiling for inhibitors of Plasmodium falciparum proliferation (AID 504749);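 note: 0% = DMSO vehicle and full inhibition = artemisinin control; nearly all actives have a fitted effect of over 60% in size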; details: P. falciparum in erythrocytes, SYBR Green DNA, 72 h, at 28.7 µM (top of the series)
How it was run: (§1)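 Parasite proliferation within erythrocytes, 72 h exposure. Endpoint: SYBR Green I fluorescence after overnight lysis at room temperature. Controls: 0.29 uM artemisinin, DMSO.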

[10] = test system: 3D7; assay: as above; details: P. falciparum in erythrocytes, SYBR Green DNA, 72 h; series mostly up to 12.8 µM
How it was run: as §1

[11] = test system: AA1029; assay: as above; details: P. falciparum in erythrocytes, SYBR Green DNA, 72 h; series mostly up to 12.8 µM
How it was run: as §1

[12] = test system: AS120; assay: as above; details: P. falciparum in erythrocytes, SYBR Green DNA, 72 h; series mostly up to 12.8 µM
How it was run: as §1

[13] = test system: ATS189; assay: as above; details: P. falciparum in erythrocytes, SYBR Green DNA, 72 h; series mostly up to 12.8 µM
How it was run: as §1

[14] = test system: ATS95; assay: as above; details: P. falciparum in erythrocytes, SYBR Green DNA, 72 h; series mostly up to 12.8 µM
How it was run: as §1

[15] = test system: C2A; assay: as above; details: P. falciparum in erythrocytes, SYBR Green DNA, 72 h; series mostly up to 12.8 µM
How it was run: as §1

[16] = test system: CP185; assay: as above; details: P. falciparum in erythrocytes, SYBR Green DNA, 72 h; series mostly up to 12.8 µM
How it was run: as §1

[17] = test system: CP191; assay: as above; details: P. falciparum in erythrocytes, SYBR Green DNA, 72 h; series mostly up to 12.8 µM
How it was run: as §1

[18] = test system: CP192; assay: as above; details: P. falciparum in erythrocytes, SYBR Green DNA, 72 h; series mostly up to 12.8 µM
How it was run: as §1

[19] = test system: CP194; assay: as above; details: P. falciparum in erythrocytes, SYBR Green DNA, 72 h; series mostly up to 12.8 µM
How it was run: as §1

[20] = test system: CP201; assay: as above; details: P. falciparum in erythrocytes, SYBR Green DNA, 72 h; series mostly up to 12.8 µM
How it was run: as §1

[21] = test system: CP203; assay: as above; details: P. falciparum in erythrocytes, SYBR Green DNA, 72 h; series mostly up to 12.8 µM
How it was run: as §1

[22] = test system: CP211; assay: as above; details: P. falciparum in erythrocytes, SYBR Green DNA, 72 h; series mostly up to 12.8 µM
How it was run: as §1

[23] = test system: CP215; assay: as above; details: P. falciparum in erythrocytes, SYBR Green DNA, 72 h; series mostly up to 12.8 µM
How it was run: as §1

[24] = test system: CP217; assay: as above; details: P. falciparum in erythrocytes, SYBR Green DNA, 72 h; series mostly up to 12.8 µM
How it was run: as §1

[25] = test system: CP237; assay: as above; details: P. falciparum in erythrocytes, SYBR Green DNA, 72 h; series mostly up to 12.8 µM
How it was run: as §1

[26] = test system: CP238; assay: as above; details: P. falciparum in erythrocytes, SYBR Green DNA, 72 h; series mostly up to 12.8 µM
How it was run: as §1

[27] = test system: CP247; assay: as above; details: P. falciparum in erythrocytes, SYBR Green DNA, 72 h; series mostly up to 12.8 µM
How it was run: as §1

[28] = test system: CP250; assay: as above; details: P. falciparum in erythrocytes, SYBR Green DNA, 72 h; series mostly up to 12.8 µM
How it was run: as §1

[29] = test system: CP252; assay: as above; details: P. falciparum in erythrocytes, SYBR Green DNA, 72 h; series mostly up to 12.8 µM
How it was run: as §1

[30] = test system: CP256; assay: as above; details: P. falciparum in erythrocytes, SYBR Green DNA, 72 h; series mostly up to 12.8 µM
How it was run: as §1

[31] = test system: CP260; assay: as above; details: P. falciparum in erythrocytes, SYBR Green DNA, 72 h; series mostly up to 12.8 µM
How it was run: as §1

[32] = test system: CP265; assay: as above; details: P. falciparum in erythrocytes, SYBR Green DNA, 72 h; series mostly up to 12.8 µM
How it was run: as §1

CN(C)CCc1c[nH]c2ccc(CC3COC(=O)N3)cc12 (stereo not drawn)
inactive: Potency [1] | Potency [2] | Potency [3] | outcome [4] | Potency [5] | outcome [6] | Potency [7] | Potency [8] | activity, negative = inhibition ([9]; parasite line A) -2.15% | activity, negative = inhibition ([9]; parasite line B) 12.7% | Potency [10] | Potency [11] | Potency [12] | Potency [13] | Potency [14] | Potency [15] | Potency [16] | Potency [17] | Potency [18] | Potency [19] | Potency [20] | Potency [21] | Potency [22] | Potency [23] | Potency [24] | Potency [25] | Potency [26] | Potency [27] | Potency [28] | Potency [29] | Potency [30] | Potency [31] | Potency [32]
